In PubChem BioAssay (Tox21) one finds Potency and max activation data, which are given here for eight molecules.

“And” between values parts separate entries of the source, which are not always exact repeats. Identical values can stand only once. A number with no mark means an inactive call. Inconclusive results are not listed. The source made the active and inactive calls. Unless noted, calls follow the shape of the dose curve; as a rule, active = well fitted curve in the direction sought with a large enough effect in the repeat runs; inconclusive = weak or mixed curves; inactive = no such curve, though single readings can be large; an effect the other way counts as inactive or inconclusive.

The nature of experiment [1]: Caspase-3/7 induction in CHO-K1 cells by small molecules, qHTS cell viability counter screen (AID 1346979). Also: nearly all actives have a fitted effect of over 35% in size. Also: potency is read from the fitted curve at half-maximal effect. The procedure, abridged: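 Seeding: 1,500 CHO-K1 cells/well. Rest: 5hr, 37C. Treatment: compounds in DMSO, 16hr. Read: CellTiter-Fluor, 1hr, fluorescence.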
For orientation: Quantitative high-throughput screening tests each substance at several concentrations.

Experiment [2] in a line: Caspase-3/7 induction in CHO-K1 cells by small molecules, qHTS assay (AID 1346980). Also: nearly all actives have a fitted effect of over 15% in size. Also: potency is read from the fitted curve at half-maximal effect. The procedure, abridged: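 Luminescent Caspase-Glo 3/7 read (30min, room temperature) quantified apoptosis induction. Cells were wild-type CHO-K1, treated with compound for 17hr at 37 C and 5% CO2.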
The nature of experiment [3]: Caspase-3/7 induction in HepG2 cells by small molecules, qHTS cell viability counter screen (AID 1346981). Also: nearly all actives have a fitted effect of over 30% in size. Also: potency is read from the fitted curve at half-maximal effect. An outline of the steps:
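Treatment of HepG2 cells with DMSO-delivered compounds ran 16 hr at 37 C following a 5-hr pre-incubation of 2,000 cells/well. CellTiter-Fluor fluorescence, read after 1 hr, served as the viability measure in a qHTS format.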

Experiment [4] addresses Nuclear receptor subfamily 1 group I member 2 (Homo sapiens) (UniProt O75469). Put plainly: Human pregnane X receptor (PXR) small molecule agonists, qHTS assay (AID 1346982). Also: nearly all actives have a fitted effect of over 35% in size. Also: potency is read from the fitted curve at half-maximal effect. An outline of the steps: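 Stable HepG2 line reporting PXR-mediated CYP3A4 expression via luciferase. Treatment: 24 hr with compounds in DMSO at 37 C. Detection: ONE-Glo luminescence.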
Experiment [5] has as its target Nuclear receptor subfamily 1 group I member 2 (Rattus norvegicus) (UniProt Q9R1A7). Description: Rat pregnane X receptor (rPXR) activation by small molecules, qHTS assay (AID 1346983). Also: nearly all actives have a fitted effect of over 20% in size. To be noted: rPXR luciferase reporter cells, One-Glo luminescence, 24 h; max activation: active compounds read high. An outline of the steps: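 Luminescent readout (One-Glo luciferase, 30 min room temperature) followed 24 hr compound treatment at 37 C of rPXR cells plated 2,000 per well and preincubated 5hr; qHTS format with compounds delivered in DMSO.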

In experiment [6] the target is Nuclear receptor subfamily 1 group I member 2 (Homo sapiens) (UniProt O75469). Description: CYP3A4 induction through human pregnane X receptor (PXR) by small molecules, qHTS assay (AID 1346984). Also: nearly all actives have a fitted effect of over 40% in size. An outline of the steps: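 After 24 h at 37C with compound, DPX-2 cells (HepG2, co-transfected PXR response element and CYP3A4 promoter-luciferase) got 3uM final P450-Glo Luciferin-IPA for 3 h; One-Glo luminescence followed.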
Nuclear receptor subfamily 1 group I member 2 (Homo sapiens), sequence (O75469 whole entry, looked up): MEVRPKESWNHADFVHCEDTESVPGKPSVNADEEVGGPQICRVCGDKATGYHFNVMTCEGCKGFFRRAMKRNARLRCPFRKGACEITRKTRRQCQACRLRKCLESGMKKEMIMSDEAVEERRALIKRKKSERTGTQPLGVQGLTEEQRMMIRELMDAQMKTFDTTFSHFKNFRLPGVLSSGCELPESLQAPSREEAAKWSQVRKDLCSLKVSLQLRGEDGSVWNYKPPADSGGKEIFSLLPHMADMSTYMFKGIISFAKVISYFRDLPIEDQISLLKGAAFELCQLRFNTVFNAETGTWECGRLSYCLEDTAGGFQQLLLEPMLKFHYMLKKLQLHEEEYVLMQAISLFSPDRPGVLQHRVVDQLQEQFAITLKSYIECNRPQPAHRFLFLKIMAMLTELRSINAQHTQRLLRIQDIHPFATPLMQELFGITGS

Experiment [7] shares this target. Description: Human pregnane X receptor (PXR) activation by small molecules, qHTS assay (AID 1346985). Also: nearly all actives have a fitted effect of over 40% in size. An outline of the steps:
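DPX-2 cells (HepG2 co-transfected with a PXR response element and a CYP3A4-promoter luciferase construct) were seeded at 2,000 per well, rested 5 hr at 37C, then exposed to DMSO-dissolved compounds for 24 hr. Activation was read as luciferase luminescence.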

Experiment [8] has as its target Cytochrome P450 2D6 (Homo sapiens) (UniProt P10635). Put plainly: Cytochrome P450 Family 2 Subfamily D Member 6 (CYP2D6) small molecule antagonists: luciferase reporter qHTS assay (AID 1671196). Also: nearly all actives have a fitted effect of over 50% in size. Also: potency is read from the fitted curve at half-maximal effect. The procedure, abridged:
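Chemicals tested for interference with CYP2D6 activity; proluciferin substrate, NADPH regeneration, 1 h at room temperature, luminescent detection.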
Background: In a reporter assay the amount or activity of a reporter protein is the signal.

The target in experiment [9] is Cytochrome P450 2C9 (Homo sapiens) (UniProt P11712). Description: Cytochrome P450 Family 2 Subfamily C Member 9 (CYP2C9) small molecule antagonists: luciferase reporter qHTS assay (AID 1671198). Also: nearly all actives have a fitted effect of over 50% in size. Also: potency is read from the fitted curve at half-maximal effect. An outline of the steps: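 Enzyme-substrate mix preincubated with compound 10 min at room temperature; reaction started with NADPH regeneration solution, 1 h 37C. Luminescent luciferin product read after 20 min detection reagent.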
Cytochrome P450 2C9 (Homo sapiens), sequence (P11712 whole entry, looked up): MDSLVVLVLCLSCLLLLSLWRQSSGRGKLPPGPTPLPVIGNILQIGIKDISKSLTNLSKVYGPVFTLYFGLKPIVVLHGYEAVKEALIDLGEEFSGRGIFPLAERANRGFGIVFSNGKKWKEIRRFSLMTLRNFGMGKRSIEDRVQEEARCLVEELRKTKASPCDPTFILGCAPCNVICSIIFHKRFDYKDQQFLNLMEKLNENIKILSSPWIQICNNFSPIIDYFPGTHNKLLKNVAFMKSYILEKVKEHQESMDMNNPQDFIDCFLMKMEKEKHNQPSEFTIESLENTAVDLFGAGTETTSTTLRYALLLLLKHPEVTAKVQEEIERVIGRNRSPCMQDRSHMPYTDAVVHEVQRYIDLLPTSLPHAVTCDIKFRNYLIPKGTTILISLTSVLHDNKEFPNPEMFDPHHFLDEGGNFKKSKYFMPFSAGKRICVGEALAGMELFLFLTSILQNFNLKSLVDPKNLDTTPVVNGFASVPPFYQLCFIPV

Experiment [10] addresses Cytochrome P450 1A2 (Homo sapiens) (UniProt P05177). Description: Cytochrome P450 Family 1 Subfamily A Member 2 (CYP1A2) small molecule antagonists: luciferase reporter qHTS assay (AID 1671199). Also: nearly all actives have a fitted effect of over 50% in size. Also: potency is read from the fitted curve at half-maximal effect. An outline of the steps:
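Read-out is luminescence from luciferin detection reagent (20 min) proportional to CYP1A2 activity; compounds in DMSO preincubated 10 min with enzyme and proluciferin substrate, then NADPH regeneration solution, 1 h, room temperature.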

Experiment [11] concerns the target Cytochrome P450 3A4 (Homo sapiens) (UniProt P08684). Put plainly: Cytochrome P450 Family 3 Subfamily A Member 4 (CYP3A4) small molecule antagonists: luciferase reporter qHTS assay (AID 1671201). Also: nearly all actives have a fitted effect of over 50% in size. Also: potency is read from the fitted curve at half-maximal effect. The procedure, abridged: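 Enzyme and proluciferin substrate are mixed with test chemicals for 10 min, then NADPH regeneration system drives turnover for 1 h at room temperature. A detection reagent halts the reaction; luminescence after 20 min gives relative activity.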

Experiment [12] addresses Acetylcholinesterase (Homo sapiens) (UniProt P22303). Put plainly: Acetylcholinesterase (AChE) small molecule antagonists: colormetric cell-based qHTS assay (AID 1347395; calls by dose curve; also: nearly all actives have a fitted effect of over 30% in size). The procedure, abridged: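 Quantitative HTS in attached SH-SY5Y cells: 30 min compound exposure, then 90 min with acetylthiocholine and DTNB at 37 C; colour from thiocholine reports AChE activity.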
For experiment [13] the target is unchanged. Description: Acetylcholinesterase (AChE) small molecule antagonists: enzyme-based qHTS assay (AID 1347397; calls by dose curve; also: nearly all actives have a fitted effect of over 55% in size). To be noted: Potency: AChE enzyme activity inhibition. An outline of the steps: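 First, recombinant human AChE (50 mU/mL as dispensed) received test compound or DMSO. Second, plates stood 30 min at room temperature. Third, DTNB and acetylthiocholine were added, followed by 10 min at room temperature and colorimetric detection.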

The target is the same in experiment [14]. Put plainly: Acetylcholinesterase (AChE) small molecule antagonists: fluorescence cell-based qHTS assay (AID 1347398; calls by dose curve; also: nearly all actives have a fitted effect of over 50% in size). To be noted: Potency: AChE activity. An outline of the steps: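 Homogeneous quantitative HTS format. SH-SY5Y cells seeded at 2,000 per well settle overnight at 37 C. Compound pretreatment runs 30 min (37 C, 5% CO2); substrate/probe mix then reacts 40 min at RT before reading 490/520 nm.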

Experiment [15] shares this target. Put plainly: Acetylcholinesterase (AChE) small molecule antagonists: enzyme-based qHTS assay with human liver microsomes (AID 1347399; calls by dose curve; also: nearly all actives have a fitted effect of over 60% in size). To be noted: Potency: qHTS inhibition. The procedure, abridged: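 Recombinant human AChE (50 mU/mL in the enzyme mix) and human liver microsomes (0.25 mg/mL final) were preincubated with compound and NADPH (0.25 mg/mL final) for 30 min at 37 C. Acetylthiocholine/DTNB was then added; thiocholine was read colorimetrically after 10 min at room temperature.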

Experiment [16] addresses Cytochrome P450 2C19 (Homo sapiens) (UniProt P33261). Put plainly: Cytochrome P450 Family 2 Subfamily C Member 19 (CYP2C19) small molecule antagonists: luciferase reporter qHTS assay (AID 1671197). Also: nearly all actives have a fitted effect of over 65% in size. Also: potency is read from the fitted curve at half-maximal effect. An outline of the steps:
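CYP2C19 P450-Glo, 1536-well qHTS. Cpd + enzyme/proluciferin substrate 10 min RT; + NADPH regen, 37C 1 h; stop with luciferin detection reagent, 20 min RT, luminescence (RLU). Pos ctrl ketoconazole.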

In experiment [17] the target is Voltage-gated inwardly rectifying potassium channel KCNH2 (Homo sapiens) (UniProt Q12809). Description: Human Ether-a-go-go-Related Gene (hERG) channel small molecule antagonists: fluorescence cell-based qHTS assay (AID 1671200). Also: nearly all actives have a fitted effect of over 50% in size. Also: potency is read from the fitted curve at half-maximal effect. The procedure, abridged:
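First, 1000 cells per well are seeded and cultured overnight at 37 C. Next, FluxOR II dye is loaded for 1 h at room temperature, protected from light. After 10 more minutes, stimulus is added and fluorescence is read.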
On the technique in general: The hERG channel carries a current that helps repolarise heart muscle cells.
% is scaled to controls: 0 for no effect and ±100 for the full control effect.

Cytochrome P450 2C19 (Homo sapiens), sequence (P33261 whole entry, looked up): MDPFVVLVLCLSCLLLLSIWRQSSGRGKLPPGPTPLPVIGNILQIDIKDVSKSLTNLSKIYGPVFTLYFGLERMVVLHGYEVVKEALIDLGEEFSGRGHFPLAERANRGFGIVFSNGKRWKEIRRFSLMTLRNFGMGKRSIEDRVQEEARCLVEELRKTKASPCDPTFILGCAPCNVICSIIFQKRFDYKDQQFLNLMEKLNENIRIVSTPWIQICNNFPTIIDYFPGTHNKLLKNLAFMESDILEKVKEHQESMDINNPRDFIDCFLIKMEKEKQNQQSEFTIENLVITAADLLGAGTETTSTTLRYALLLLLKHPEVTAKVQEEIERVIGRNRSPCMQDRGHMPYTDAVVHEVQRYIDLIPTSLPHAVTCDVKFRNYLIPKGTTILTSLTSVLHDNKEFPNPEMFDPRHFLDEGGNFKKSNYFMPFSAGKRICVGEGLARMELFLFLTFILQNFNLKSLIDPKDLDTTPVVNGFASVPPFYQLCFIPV
Voltage-gated inwardly rectifying potassium channel KCNH2 (Homo sapiens), sequence (Q12809 whole entry, looked up): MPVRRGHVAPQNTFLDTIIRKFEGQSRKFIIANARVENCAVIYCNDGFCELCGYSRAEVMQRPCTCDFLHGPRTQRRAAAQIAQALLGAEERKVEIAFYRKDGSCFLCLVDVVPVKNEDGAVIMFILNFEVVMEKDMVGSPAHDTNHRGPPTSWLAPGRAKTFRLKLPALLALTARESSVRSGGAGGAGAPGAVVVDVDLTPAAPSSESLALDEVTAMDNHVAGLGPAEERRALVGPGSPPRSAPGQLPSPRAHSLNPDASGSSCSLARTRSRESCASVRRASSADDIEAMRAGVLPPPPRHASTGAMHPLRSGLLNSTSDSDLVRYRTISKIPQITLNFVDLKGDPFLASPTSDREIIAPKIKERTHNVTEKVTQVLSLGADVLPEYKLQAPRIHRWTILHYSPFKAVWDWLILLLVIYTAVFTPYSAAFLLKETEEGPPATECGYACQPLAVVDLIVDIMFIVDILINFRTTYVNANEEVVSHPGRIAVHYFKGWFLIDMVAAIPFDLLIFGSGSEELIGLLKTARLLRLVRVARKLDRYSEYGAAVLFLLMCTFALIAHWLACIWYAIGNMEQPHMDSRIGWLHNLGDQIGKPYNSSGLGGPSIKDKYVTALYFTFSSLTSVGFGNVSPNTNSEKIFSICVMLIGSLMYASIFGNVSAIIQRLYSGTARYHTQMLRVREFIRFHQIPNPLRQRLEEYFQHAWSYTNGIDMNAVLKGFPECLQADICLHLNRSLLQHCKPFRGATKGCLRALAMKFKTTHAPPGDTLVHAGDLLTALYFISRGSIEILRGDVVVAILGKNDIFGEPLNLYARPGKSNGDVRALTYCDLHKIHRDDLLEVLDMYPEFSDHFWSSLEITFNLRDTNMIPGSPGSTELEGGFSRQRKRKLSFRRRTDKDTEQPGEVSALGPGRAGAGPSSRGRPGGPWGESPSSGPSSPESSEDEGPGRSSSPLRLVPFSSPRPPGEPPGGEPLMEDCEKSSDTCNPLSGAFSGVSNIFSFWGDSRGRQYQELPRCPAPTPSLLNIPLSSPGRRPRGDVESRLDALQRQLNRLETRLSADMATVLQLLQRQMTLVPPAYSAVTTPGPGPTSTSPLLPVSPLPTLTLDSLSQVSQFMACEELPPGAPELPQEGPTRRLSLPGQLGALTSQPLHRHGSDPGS
Cytochrome P450 2D6 (Homo sapiens), sequence (P10635 whole entry, looked up): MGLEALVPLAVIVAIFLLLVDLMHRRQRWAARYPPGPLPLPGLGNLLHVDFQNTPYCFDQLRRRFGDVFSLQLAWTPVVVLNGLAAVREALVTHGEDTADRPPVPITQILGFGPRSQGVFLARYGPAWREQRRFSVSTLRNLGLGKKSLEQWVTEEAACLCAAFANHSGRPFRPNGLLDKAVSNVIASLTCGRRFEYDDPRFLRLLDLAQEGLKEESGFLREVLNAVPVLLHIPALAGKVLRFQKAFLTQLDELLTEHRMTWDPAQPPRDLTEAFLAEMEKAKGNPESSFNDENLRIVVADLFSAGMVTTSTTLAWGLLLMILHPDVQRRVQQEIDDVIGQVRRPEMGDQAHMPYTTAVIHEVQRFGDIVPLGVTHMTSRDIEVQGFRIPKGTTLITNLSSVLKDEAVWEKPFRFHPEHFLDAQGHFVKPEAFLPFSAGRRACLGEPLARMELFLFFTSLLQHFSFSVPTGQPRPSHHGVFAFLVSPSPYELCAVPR
Cytochrome P450 1A2 (Homo sapiens), sequence (P05177 whole entry, looked up): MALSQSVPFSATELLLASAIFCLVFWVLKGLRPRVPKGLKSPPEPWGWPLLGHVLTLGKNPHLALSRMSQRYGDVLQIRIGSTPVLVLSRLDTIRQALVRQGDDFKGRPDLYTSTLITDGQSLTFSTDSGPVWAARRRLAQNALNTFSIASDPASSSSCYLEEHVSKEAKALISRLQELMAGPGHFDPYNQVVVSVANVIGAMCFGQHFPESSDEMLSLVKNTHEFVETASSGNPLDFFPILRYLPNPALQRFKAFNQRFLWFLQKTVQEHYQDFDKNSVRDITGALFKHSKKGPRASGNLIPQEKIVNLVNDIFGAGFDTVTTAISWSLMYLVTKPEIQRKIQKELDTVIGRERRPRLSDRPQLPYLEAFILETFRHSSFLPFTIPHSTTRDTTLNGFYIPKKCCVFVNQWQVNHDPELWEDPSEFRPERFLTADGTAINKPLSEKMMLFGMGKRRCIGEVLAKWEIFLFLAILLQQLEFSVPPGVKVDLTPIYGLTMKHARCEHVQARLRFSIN
Acetylcholinesterase (Homo sapiens), sequence (P22303 whole entry, looked up): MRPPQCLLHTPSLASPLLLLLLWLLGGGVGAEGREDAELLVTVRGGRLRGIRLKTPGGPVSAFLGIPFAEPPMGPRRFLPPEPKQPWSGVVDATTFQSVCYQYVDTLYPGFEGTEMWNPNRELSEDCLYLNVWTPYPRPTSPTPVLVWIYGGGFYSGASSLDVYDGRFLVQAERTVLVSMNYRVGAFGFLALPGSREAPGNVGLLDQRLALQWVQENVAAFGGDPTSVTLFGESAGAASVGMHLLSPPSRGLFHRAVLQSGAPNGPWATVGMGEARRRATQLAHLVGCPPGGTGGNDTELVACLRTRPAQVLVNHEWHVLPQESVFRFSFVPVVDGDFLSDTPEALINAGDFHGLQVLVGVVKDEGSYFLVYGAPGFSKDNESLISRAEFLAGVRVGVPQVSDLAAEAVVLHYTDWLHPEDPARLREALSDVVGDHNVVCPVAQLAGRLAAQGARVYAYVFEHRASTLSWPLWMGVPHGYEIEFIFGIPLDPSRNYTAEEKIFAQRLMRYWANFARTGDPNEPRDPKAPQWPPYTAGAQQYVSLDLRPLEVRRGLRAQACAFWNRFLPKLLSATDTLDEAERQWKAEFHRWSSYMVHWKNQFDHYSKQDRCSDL
Cytochrome P450 3A4 (Homo sapiens), sequence (P08684 whole entry, looked up): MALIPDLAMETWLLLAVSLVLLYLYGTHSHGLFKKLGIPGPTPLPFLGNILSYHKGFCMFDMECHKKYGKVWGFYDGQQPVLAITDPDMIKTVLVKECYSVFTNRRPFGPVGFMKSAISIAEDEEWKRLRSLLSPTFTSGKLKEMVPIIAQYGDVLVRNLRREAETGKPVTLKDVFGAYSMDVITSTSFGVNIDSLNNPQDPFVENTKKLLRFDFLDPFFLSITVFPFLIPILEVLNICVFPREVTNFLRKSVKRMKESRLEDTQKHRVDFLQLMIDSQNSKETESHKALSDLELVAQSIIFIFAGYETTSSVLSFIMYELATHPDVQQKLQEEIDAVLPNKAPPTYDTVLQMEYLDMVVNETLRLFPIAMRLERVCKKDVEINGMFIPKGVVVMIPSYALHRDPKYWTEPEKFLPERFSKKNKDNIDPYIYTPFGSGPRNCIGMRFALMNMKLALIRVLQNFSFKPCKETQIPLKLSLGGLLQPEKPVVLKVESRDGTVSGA

On to `COc1cc(N)c(Cl)cc1C(=O)NC1CN2CCC1CC2` (centres undefined), for which the Potency entry in experiment [1], in experiment [2], in [3], in experiment [4], in experiment [6] and in experiment [7] was “inactive” in each case. For the same molecule, the Potency result in experiment [9], in [10] and in [11] was “inactive” throughout. Moreover, the max activation in experiment [5] was -2.4%. The Potency in [8] was 13.8 µM (active).
On to `CCC[CH2][Sn]([CH2]CCC)([CH2]CCC)[O]C(=O)c1ccccc1`, for which the Potency is 0.77 µM (active) in experiment [1]; 1.93 µM (active) in experiment [2]; 4.86 µM (active) in [3]; 0.486 µM (active) in experiment [4]; 1.12 µM (active) in experiment [8]; 1.59 µM (active) in [16]. Further, the Potency in [9] is 12.6 µM (active); in experiment [17] it was 4.9 µM (active); in experiment [11], 35.6 µM (active). The Potency result in experiment [12], in [13], in experiment [14] and in experiment [15] was “inactive” each time.
On to `CC1(C)[C@H](C(=O)O[C@H](C#N)c2cccc(Oc3ccccc3)c2)[C@@H]1/C=C(\Cl)C(F)(F)F`, for which the Potency entry in [1], in experiment [2], in [3], in [12], in experiment [13] and in experiment [14] was “inactive” each time. Further, the Potency result in experiment [15], in experiment [8], in experiment [17] and in [11] was “inactive” throughout. The Potency in experiment [4] was 3.57 µM (active) and 2.43 µM (active); in experiment [16], 5.86 µM (active) and 7.1 µM (active); in experiment [9] it was 8.28 µM (active) and 7.96 µM (active).
As for `CC(C)(C)OO`, the Potency result in experiment [1], in [2], in experiment [3], in experiment [4], in experiment [12] and in [13] was “inactive” throughout. The Potency result in experiment [14], in experiment [15], in experiment [8], in experiment [16], in experiment [9] and in [17] was “inactive” throughout. The Potency result in [11] is “inactive”.
In the case of `ClCc1ccc(Cl)cc1Cl`, the Potency result in experiment [1], in experiment [2], in [3], in experiment [4], in experiment [12] and in [13] was “inactive” each time. The Potency entry in [14], in experiment [15], in experiment [8], in experiment [9], in experiment [17] and in experiment [11] was “inactive” in each case.
In the case of `CC(C)CC(C)Nc1ccc(Nc2ccccc2)cc1` (centres undefined), the Potency in [1] is 60.1 µM (active); in experiment [3] it was 67.4 µM (active); in experiment [4], 12 µM (active); in experiment [8], 2.78 µM (active); in experiment [16], 0.698 µM (active); in experiment [9], 3.5 µM (active). Also, the Potency in experiment [10] was 22.1 µM (active); in experiment [17], 24.1 µM (active); in experiment [11], 31.2 µM (active). Further, the Potency entry in experiment [2], in experiment [12], in experiment [13] and in [15] was “inactive” in each case.
On to `CC(=O)C(Cl)(Cl)Cl`, for which the Potency is 14.8 µM (active) in [1]; 18.7 µM (active) in experiment [3]; 23.5 µM (active) in experiment [4]; 54.5 µM (active) in [16]; 15.3 µM (active) in experiment [9]. Further, the Potency entry in experiment [2], in experiment [12], in [13], in experiment [14], in experiment [15] and in [17] was “inactive” each time. Also, in experiment [11], the Potency entry is “inactive”.
With `N#Cc1c(-c2ccc(Cl)cc2)[nH]c(C(F)(F)F)c1Br`, the Potency in experiment [1] is 1.54 µM (active); in experiment [3], 27.3 µM (active); in experiment [4], 2.17 µM (active); in experiment [16], 39.9 µM (active); in [9], 11.2 µM (active); in experiment [10], 0.317 µM (active). Also, the Potency result in [2], in experiment [12], in experiment [13], in [14], in experiment [15] and in experiment [11] was “inactive” throughout.
